# Inconclusive results are not listed. Activity calls are given as the source filed them. Rule as the data show it, unless noted: active = response above about 15%; inactive = the rest.
# Assays:
# [1] = yeast TOR pathway RPL19A-GFP modulators, primary screen, cell-based, S. cerevisiae, multiplex flow cytometry (AID 1862; in the data active = percent of DMSO control GFP below about 86%;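 also: lower values mimic rapamycin by blocking the RPL19A rise seen in DMSO cells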); details: S. cerevisiae RPL19A-GFP strain, flow cytometry fluorescence, 3 h; at 10 µM; stronger effect = lower value
# [2] = modulators of MEP2-GFP levels in yeast, primary screen, S. cerevisiae, multiplex flow cytometry (AID 1867;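 active = GFP response, as percent of the DMSO control, above the screen-wide mean plus 3 SD, about 139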;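 also: median GFP channel fluorescence of barcode-gated MEP2-GFP cells measured by flow cytometry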); details: S. cerevisiae MEP2-GFP strain, 3 h, at 10 µM, stronger effect = higher value, 100% means same as DMSO wells
# [3] = modulators of CIT2-GFP expression in yeast, primary screen, S. cerevisiae, GFP fusion, multiplex flow cytometry (AID 1870;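 active = percent response above a set limit, the screen-wide mean plus 3 SD, cut at about 130% in these data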;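 also: barcoded CIT2-GFP strain pooled with four other GFP strains with rapamycin as positive control; median GFP fluorescence per well over plate mean of DMSO wells so 100% = DMSO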); details: 3 h, at 10 µM, stronger effect = higher value
# [4] = modulators of LAP4-GFP expression in yeast, primary screen, S. cerevisiae, multiplex flow cytometry (AID 1873;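 active = GFP signal, as percent of the solvent control, above the screen mean plus 3 SD, about 149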); details: 3 h, at 10 µM, stronger effect = higher value
# [5] = modulators of AGP1-GFP expression in yeast TOR pathway, primary screen, cell-based, multiplex flow cytometry, S. cerevisiae (AID 1887;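 active = GFP signal above the screen-wide mean plus 3 SD, that is over about 124.5% of the solvent control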;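 also: AGP1-GFP fusion strain of S. cerevisiae within a five-strain barcoded multiplex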); details: 3 h, at 10 µM, stronger effect = higher value
# [6] = inhibitors of CD8+ T cell-vesicle binding, pilot screen, LFA-1/ICAM-1 modulator project, MLPCN validation set, flow cytometry (AID 2523;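 active = response below a set limit, under 55% cells CD8-positive and vesicle-bound, and CD8 cells' 90th-percentile brightness under 279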;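 as to vesicle binding response: mean PE anti-B7-1 fluorescence of CD8+ cells relative to row control; 100% = QL9-loaded vesicles with DMSO vehicle in the same plate row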); details: 2C mouse CD8+ T cells, at 7 µM, stronger effect = lower value; double positive events: measured here: CD8+/vesicle+ event percentage
# [7] = molecular target: Integrin beta-1 (Homo sapiens) + Integrin alpha-4 (Homo sapiens) (UniProt P13612+P05556); assay: inhibition of HUTS-21 binding to VLA-4, pilot screen, VLA-4 allosteric modulator project, U937 cells, HUTS-21 mAb, flow cytometry, validation set (AID 2674;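 active = inhibition above 50%, about 3 SD of the validation set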;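 also: antibody binding induced by the VLA-4 ligand LDV present at three times its Kd; 0% = LDV ligand with antibody and no compound and 100% = antibody without LDV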); details: HUTS-21 LIBS mAb binding, at 6.7 µM, stronger effect = higher value, binding induced by LDV ligand
# [8] = superoxide lowering in aged yeast cells, pilot screen, validation compound set (AID 2706;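 active = superoxide response below 65% of plate, a cut near 3 SD across the whole screen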;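 also: yeast exposed to compound for one week at 30 degrees C before staining; 100% = mean of all compound wells on the same plate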); details: S. cerevisiae aging, superoxide DHE fluorescence; at 10 µM; stronger effect = lower value
# [9] = molecular target: Beta-adrenergic receptor kinase 1 (Homo sapiens) (UniProt P25098); assay: GRK2 binders displacing RNA aptamer, biochemical, validation, human GRK2, bead flow cytometry (AID 488806;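 active = aptamer binding inhibition above 30%, about 3 SD of noise from non-fluorescent compounds; inactive = inhibition at or below 30%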); details: bead-bound GRK2, FAM-aptamer displacement, at 10 µM, stronger effect = higher value
# [10] = molecular target: Beta-2 adrenergic receptor (Homo sapiens) (UniProt P07550); assay: beta2AR agonists driving receptor internalization, pilot screen, cell-based, FAP fluorogen, flow cytometry, validation set (AID 504459;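 active = percent response above 42, roughly 3 SD of non-fluorescent test compounds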;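 also: agonist-driven loss of surface beta2AR via internalization measured by FAP dye flow cytometry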); details: Am2.2-beta2AR cells, FAP surface receptor flow cytometry; at 10 µM; stronger effect = higher value
# [11] = molecular target: AP-2 complex subunit beta (Homo sapiens) (UniProt P63010); assay: inhibitors of arrestin peptide binding to AP2, pilot screen, biochemical, validation set, GST-AP2 beads, flow cytometry (AID 504541;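 active = inhibition above 54%, about 3 SD of non-fluorescent compounds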;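 also: AP2 carries R879A mutation and is captured from E. coli lysate; bead-bound FITC arrestin peptide fluorescence measuring arrestin peptide binding to AP2; 0% = DMSO wells and 100% = excess unlabeled arrestin peptide control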); details: FITC arrestin peptide, at 10 µM, stronger effect = higher value, AP2 beta2 appendage fragment, R879A mutant
# [12] = yeast V-ATPase proton transport modulators, S. cerevisiae, pHLuorin, HTS validation (AID 504600);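 also: plate controls were DMSO for no effect and reference compound for full effect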; details: S. cerevisiae pHLuorin cytosolic pH, at 10 µM, stronger effect = higher value
# [13] = tested on: anti-desmoglein-3 scFv antibody binding to human DSG3; assay: inhibitors of anti-DSG3 scFv binding to DSG3, pilot screen, biochemical, validation compound set, bead-based, flow cytometry (AID 588368;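 active = binding below the plate cutoff, the plate median minus 3 SD, with a reading above zero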;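 also: signal is the median channel fluorescence of bead-bound GFP antibody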); details: Protein G beads, DSG3-Fc, scFv-GFP binding, at 10 µM, stronger effect = lower value
# [14] = inhibitors of fungal efflux pumps CDR1, CDR2, MDR1, pilot screen, validation compound set, multiplex, phenotypic (AID 588506;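 active = efflux inhibition above 0.42, the validation set average plus 4 SD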;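 also: Nile Red retained in cells so higher fluorescence means more efflux inhibition; 0 = negative control wells and 1 = enniatin B 25 µM full block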); details: S. cerevisiae pump-expressing triplex, Nile Red efflux flow cytometry; at 10 µM; stronger effect = higher value; the pumps come from Candida albicans
# [15] = molecular target: ATP-binding cassette sub-family B member 6 (Homo sapiens) (UniProt Q9NP58); assay: ABCB6 transporter inhibitors, pilot screen, K562-ABCB6 cells, flow cytometry, validation set (AID 588550;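 active = inhibition above the screen-wide mean plus 3 SD, about 51%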;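 also: 0% = DMSO wells and 100% = benzethonium chloride 70 µM positive control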); details: K562-ABCB6 porphyrin accumulation, 1 h, at 10 µM, stronger effect = higher value
# [16] = promoters of myeloid differentiation in arrested cells, primary screen, cell-based, GFP/MAC1 double positive, flow cytometry, validation set (AID 588685;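 active = differentiation response of at least 50%, scaled between solvent and reference control, from cells with both markers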;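 also: compound exposure lasts four days before antibody staining and flow analysis; 0% = DMSO wells and 100% = 5 µM fulvestrant positive control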); details: ER-HoxA9 marrow cells, stronger effect = higher value, normalized: vehicle 0, fulvestrant 100
# Chain of Integrin beta-1 (Homo sapiens) + Integrin alpha-4 (Homo sapiens) (P05556 whole entry, looked up): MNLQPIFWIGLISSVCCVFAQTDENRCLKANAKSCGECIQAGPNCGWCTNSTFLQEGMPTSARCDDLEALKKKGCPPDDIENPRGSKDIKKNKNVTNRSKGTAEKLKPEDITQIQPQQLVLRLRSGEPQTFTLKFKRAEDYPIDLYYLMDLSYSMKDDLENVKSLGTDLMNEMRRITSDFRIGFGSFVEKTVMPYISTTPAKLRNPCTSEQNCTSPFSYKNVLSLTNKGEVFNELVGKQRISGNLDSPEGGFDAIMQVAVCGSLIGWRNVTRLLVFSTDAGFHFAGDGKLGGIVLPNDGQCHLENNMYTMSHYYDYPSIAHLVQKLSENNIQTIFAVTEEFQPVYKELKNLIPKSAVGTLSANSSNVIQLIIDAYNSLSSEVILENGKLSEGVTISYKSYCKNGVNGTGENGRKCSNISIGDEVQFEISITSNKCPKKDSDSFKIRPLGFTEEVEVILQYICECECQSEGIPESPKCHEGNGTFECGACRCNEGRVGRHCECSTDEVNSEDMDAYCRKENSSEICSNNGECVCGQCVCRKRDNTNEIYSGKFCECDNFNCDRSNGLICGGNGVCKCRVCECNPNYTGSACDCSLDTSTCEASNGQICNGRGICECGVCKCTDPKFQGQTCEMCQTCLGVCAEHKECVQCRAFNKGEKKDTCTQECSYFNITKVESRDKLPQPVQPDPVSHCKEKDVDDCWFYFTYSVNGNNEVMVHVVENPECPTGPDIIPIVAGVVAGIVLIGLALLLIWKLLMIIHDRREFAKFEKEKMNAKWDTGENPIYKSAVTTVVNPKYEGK
# Chain of Integrin beta-1 (Homo sapiens) + Integrin alpha-4 (Homo sapiens) (P13612 whole entry, looked up): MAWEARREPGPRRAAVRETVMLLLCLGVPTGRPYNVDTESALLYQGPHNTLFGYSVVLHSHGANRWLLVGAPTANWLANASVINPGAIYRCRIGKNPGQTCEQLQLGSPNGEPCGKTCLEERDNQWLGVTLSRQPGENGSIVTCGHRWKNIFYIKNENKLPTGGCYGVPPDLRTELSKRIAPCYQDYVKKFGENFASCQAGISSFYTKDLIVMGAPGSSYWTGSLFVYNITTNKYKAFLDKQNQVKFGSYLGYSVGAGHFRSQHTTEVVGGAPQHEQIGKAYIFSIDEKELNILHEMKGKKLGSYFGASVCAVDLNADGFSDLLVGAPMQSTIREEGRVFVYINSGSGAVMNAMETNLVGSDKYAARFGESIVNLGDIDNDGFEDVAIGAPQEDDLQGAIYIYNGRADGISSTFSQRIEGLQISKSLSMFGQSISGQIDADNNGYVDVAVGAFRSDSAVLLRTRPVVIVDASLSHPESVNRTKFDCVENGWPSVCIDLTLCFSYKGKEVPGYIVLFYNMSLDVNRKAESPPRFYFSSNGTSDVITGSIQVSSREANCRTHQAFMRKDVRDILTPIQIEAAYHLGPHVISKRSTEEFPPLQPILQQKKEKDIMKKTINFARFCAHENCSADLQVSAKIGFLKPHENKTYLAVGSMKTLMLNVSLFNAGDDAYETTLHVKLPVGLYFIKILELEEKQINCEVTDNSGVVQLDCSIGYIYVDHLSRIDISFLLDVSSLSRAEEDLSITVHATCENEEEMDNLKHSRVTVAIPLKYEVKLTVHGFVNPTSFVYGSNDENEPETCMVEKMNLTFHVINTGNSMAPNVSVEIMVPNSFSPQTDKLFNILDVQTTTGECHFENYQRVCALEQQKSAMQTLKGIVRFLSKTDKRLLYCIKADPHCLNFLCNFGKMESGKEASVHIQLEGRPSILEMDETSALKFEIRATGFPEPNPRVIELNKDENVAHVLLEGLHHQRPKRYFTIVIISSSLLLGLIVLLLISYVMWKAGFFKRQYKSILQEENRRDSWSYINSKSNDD
# Chain of ATP-binding cassette sub-family B member 6 (Homo sapiens) (Q9NP58 whole entry, looked up): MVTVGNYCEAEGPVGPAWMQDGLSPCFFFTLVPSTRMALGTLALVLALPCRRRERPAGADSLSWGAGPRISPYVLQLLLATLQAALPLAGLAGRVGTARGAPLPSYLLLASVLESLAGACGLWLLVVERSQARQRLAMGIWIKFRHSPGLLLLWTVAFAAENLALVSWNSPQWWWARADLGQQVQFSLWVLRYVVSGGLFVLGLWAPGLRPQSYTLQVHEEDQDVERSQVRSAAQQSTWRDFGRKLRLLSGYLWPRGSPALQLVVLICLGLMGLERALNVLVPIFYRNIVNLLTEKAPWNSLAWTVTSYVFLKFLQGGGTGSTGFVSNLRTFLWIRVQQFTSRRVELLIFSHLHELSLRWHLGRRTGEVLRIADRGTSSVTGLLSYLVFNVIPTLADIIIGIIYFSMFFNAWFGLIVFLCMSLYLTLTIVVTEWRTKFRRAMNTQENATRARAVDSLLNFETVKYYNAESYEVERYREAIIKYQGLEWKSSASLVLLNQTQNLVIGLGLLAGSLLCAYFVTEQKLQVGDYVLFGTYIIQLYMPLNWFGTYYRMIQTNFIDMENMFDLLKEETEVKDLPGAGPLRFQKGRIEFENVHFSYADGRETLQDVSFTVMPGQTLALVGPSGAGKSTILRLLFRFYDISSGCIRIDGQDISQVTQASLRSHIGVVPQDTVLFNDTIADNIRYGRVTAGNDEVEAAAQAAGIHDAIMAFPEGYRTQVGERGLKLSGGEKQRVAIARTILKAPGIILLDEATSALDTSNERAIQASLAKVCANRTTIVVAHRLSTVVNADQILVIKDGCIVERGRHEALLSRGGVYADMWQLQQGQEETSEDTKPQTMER
# Chain of Beta-adrenergic receptor kinase 1 (Homo sapiens) (P25098 whole entry, looked up): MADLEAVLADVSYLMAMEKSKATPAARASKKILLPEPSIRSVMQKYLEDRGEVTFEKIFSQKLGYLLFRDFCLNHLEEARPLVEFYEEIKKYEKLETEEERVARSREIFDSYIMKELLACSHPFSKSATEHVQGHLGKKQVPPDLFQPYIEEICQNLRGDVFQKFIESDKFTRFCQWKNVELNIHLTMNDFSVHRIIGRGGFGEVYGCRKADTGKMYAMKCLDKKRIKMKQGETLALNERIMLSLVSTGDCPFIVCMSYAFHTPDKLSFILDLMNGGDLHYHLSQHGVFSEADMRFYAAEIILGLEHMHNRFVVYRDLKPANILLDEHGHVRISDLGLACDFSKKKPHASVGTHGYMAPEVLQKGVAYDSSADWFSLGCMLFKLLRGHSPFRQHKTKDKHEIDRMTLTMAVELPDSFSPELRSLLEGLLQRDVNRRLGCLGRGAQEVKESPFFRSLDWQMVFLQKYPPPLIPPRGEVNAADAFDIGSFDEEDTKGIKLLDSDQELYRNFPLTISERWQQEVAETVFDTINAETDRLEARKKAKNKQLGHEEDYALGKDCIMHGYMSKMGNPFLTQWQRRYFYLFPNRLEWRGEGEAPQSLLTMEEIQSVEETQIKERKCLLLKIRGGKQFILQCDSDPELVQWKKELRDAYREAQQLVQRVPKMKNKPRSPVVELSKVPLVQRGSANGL
# Chain of Beta-2 adrenergic receptor (Homo sapiens) (P07550 whole entry, looked up): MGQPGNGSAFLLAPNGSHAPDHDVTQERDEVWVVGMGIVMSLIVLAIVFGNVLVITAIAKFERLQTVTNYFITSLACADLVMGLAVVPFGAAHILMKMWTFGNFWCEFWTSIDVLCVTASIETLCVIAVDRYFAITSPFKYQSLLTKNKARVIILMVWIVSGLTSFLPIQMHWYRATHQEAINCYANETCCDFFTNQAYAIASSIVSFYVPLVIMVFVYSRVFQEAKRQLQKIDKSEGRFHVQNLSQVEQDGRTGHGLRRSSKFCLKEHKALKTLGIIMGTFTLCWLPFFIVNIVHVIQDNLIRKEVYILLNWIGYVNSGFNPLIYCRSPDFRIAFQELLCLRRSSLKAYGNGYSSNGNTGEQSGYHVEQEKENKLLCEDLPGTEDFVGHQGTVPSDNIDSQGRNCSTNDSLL
# Chain of AP-2 complex subunit beta (Homo sapiens) (P63010 whole entry, looked up, the tested form may be a part, one chain of several): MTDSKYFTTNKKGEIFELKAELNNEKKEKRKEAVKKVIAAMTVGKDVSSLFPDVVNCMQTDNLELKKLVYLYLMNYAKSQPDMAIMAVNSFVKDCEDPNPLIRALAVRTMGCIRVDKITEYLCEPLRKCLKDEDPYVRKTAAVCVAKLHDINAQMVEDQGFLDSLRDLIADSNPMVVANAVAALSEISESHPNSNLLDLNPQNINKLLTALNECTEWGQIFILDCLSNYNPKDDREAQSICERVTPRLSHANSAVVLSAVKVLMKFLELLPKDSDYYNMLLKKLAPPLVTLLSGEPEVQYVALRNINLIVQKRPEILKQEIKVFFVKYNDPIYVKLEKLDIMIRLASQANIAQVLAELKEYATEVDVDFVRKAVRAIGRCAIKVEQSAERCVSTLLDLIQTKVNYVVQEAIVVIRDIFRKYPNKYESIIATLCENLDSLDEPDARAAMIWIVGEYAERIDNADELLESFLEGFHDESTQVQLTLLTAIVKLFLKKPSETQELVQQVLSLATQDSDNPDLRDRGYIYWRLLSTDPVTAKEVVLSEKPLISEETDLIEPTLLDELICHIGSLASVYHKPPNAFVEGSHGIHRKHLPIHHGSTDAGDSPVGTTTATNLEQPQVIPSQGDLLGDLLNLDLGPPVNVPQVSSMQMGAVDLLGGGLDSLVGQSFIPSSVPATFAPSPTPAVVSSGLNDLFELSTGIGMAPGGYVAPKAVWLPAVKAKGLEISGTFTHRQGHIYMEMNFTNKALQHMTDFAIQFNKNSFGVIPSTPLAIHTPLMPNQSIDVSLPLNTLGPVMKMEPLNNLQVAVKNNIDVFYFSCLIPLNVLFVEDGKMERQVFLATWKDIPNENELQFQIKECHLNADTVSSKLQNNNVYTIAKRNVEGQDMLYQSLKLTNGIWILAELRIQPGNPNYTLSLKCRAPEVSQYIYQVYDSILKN
Structure (SMILES),percent of DMSO control GFP [1],GFP response vs DMSO [2],percent response of DMSO control [3],GFP response vs DMSO [4],"GFP response, % of DMSO [5]",double positive events [6] [%],vesicle binding response [6],inhibition [7],superoxide response (% of plate) [8],aptamer binding inhibition [9],response [10],inhibition [11],response [12],binding (% of control) [13],efflux inhibition (fraction of control) [14],inhibition [15],differentiation response [16]
O=C(CN1CC[n+]2c(-c3cccs3)csc21)c1ccc(Br)cc1,103% (inactive),104% (inactive),108% (inactive),103% (inactive),107% (inactive),64,142% (inactive),1.59% (inactive),96.7% (inactive),0% (inactive),10.7% (inactive),14.7% (inactive),1.44% (inactive),99% (inactive),-0.085 (inactive),-9% (inactive),-7.5% (inactive)
COC(=O)C1=C(C)NC(C)=C(C(=O)OCCN(C)Cc2ccccc2)C1c1cccc([N+](=O)[O-])c1 (stereo not given),101% (inactive),108% (inactive),96.5% (inactive),100% (inactive),110% (inactive),61.3,159% (inactive),0.25% (inactive),98.7% (inactive),1% (inactive),0.14% (inactive),57.5% (active),-9.84% (inactive),97.3% (inactive),0.01 (inactive),-2% (inactive),-1.65% (inactive)
O=c1nc2n(c3c1oc1ccccc13)Cc1ccccc1-2,100% (inactive),105% (inactive),104% (inactive),105% (inactive),108% (inactive),56.6,142% (inactive),-3.77% (inactive),93.6% (inactive),-1% (inactive),-25.7% (inactive),-6.48% (inactive),-0.9% (inactive),99.6% (inactive),-0.3 (inactive),-3% (inactive),-6.03% (inactive)
CCCCCCCCNC(C)C(O)c1ccc(SC(C)C)cc1 (stereo not given),93.5% (inactive),130% (inactive),102% (inactive),85.3% (inactive),92.2% (inactive),38.1,47.2% (active),-12% (inactive),115% (inactive),-13% (inactive),10.9% (inactive),15.9% (inactive),-2.14% (inactive),109% (inactive),-0.17 (inactive),11% (inactive),2.46% (inactive)
O=C1OC(c2ccccc2)=C/C1=C/c1cccs1,106% (inactive),99.3% (inactive),105% (inactive),86.1% (inactive),97.3% (inactive),64.9,212% (inactive),-2.53% (inactive),97.6% (inactive),1% (inactive),-7.02% (inactive),6.48% (inactive),-2.38% (inactive),93.3% (inactive),-0.1 (inactive),-5% (inactive),3.18% (inactive)
COc1cc(NC(=S)NC(=O)c2cccs2)ccc1NC(=O)C(C)C,99.7% (inactive),108% (inactive),90.1% (inactive),124% (inactive),101% (inactive),66.4,265% (inactive),-14.1% (inactive),113% (inactive),3% (inactive),-2.44% (inactive),-6.94% (inactive),1.32% (inactive),96.8% (inactive),0.05 (inactive),9% (inactive),-28% (inactive)
NC(=O)N1c2ccccc2CC(=O)c2ccccc21,103% (inactive),102% (inactive),102% (inactive),92.6% (inactive),102% (inactive),64.1,200% (inactive),6.95% (inactive),106% (inactive),2% (inactive),0.79% (inactive),-3.95% (inactive),-2.65% (inactive),97.3% (inactive),-0.14 (inactive),2% (inactive),-6.03% (inactive)
CCOC(=O)c1ccc(NC(=S)NCCc2ccccc2F)cc1,100% (inactive),107% (inactive),101% (inactive),111% (inactive),93.7% (inactive),68.7,1410% (inactive),-21.2% (inactive),98.7% (inactive),3% (inactive),2.84% (inactive),18.6% (inactive),1.24% (inactive),104% (inactive),0.58 (active),-3% (inactive),9.04% (inactive)
Cc1c(NC(=O)c2cccs2)cccc1[N+](=O)[O-],102% (inactive),103% (inactive),102% (inactive),107% (inactive),99.1% (inactive),67.8,342% (inactive),2.93% (inactive),95.5% (inactive),-4% (inactive),3.73% (inactive),-17.9% (inactive),-1.2% (inactive),104% (inactive),-0.01 (inactive),1% (inactive),18.8% (inactive)
COc1ccccc1N1C(=O)C2CC(C)=C(C)CC2C1=O (stereo not given),103% (inactive),102% (inactive),99.3% (inactive),85.2% (inactive),104% (inactive),63,164% (inactive),19.7% (inactive),109% (inactive),11% (inactive),4.23% (inactive),-31.7% (inactive),2.17% (inactive),99% (inactive),-0.06 (inactive),4% (inactive),-3.4% (inactive)

# — PubChem BioAssay
